This passage reports growth results from PubChem BioAssay (NCI).

About 83,000 compounds went through this panel and 20% of them were active in at least one assay; those are over-represented in the sample as a whole.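 In brief: 96-well plates, 48 h treatment, single concentration, percent growth endpoint.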 Active and inactive are the calls of the source. How the source made its calls: active means growth percent below 10; inactive means the rest.

In the assay the test system is PC-3 prostate. The assay can be described thus: NCI-60 one-dose screen, 48 h (100 = growth as untreated, 0 = no growth, -100 = all killed). Particulars: 10 µM unless noted.
Take `O=C1Nc2ccccc2/C1=C/c1cn(C(=O)c2c(Cl)cccc2Cl)c2ccccc12`: the growth is 41.7% (inactive).

As for `C=CCn1c(C)nc2cc(Nc3nc(N4CCCC4)nc4ccccc34)ccc21`, the growth is 98.7% (inactive).

Regarding `COc1ccc2nc(NNC(=O)c3cnccn3)c3cccn3c2c1`, the growth was 16.5% (inactive).

For the compound `CC(=O)OC1CCC2(C)C(=CC3C4CCC(=O)C4(C)CCC32)C1` (stereo not given), the growth is 101% (inactive).

As to `Cc1ccc(-n2c(-c3ccccc3)c(-c3ccccc3)c3c(SCC(=O)n4[nH]c(N)cc4=O)ncnc32)cc1`, the growth is 79.4% (inactive).

As to `C[C@@H]1N=C(c2ccc3ccccc3n2)Nc2nc3ccccn3c2C1=O`, the growth is 96.8% (inactive).

In the case of `N[C@@H](CCCCNCC(=O)O)C(=O)O`, the growth was 121% (inactive).

Consider `Clc1cccc(Cl)c1C(Nc1nc2ccccc2s1)Nc1nc2ccccc2s1`, for which the growth was 74.2% (inactive).

As to `COc1cc(/C=C/C(=O)c2c(C)nc3ccccc3c2C)ccc1OCCCN1CCN(C(=O)c2ccco2)CC1`, the growth is 88.3% (inactive).

On to `Cc1ccc(Cc2cnc(NC(=O)c3ccc4noc(-c5ccccc5)c4c3)s2)cc1`, for which the growth is 75.2% (inactive).

As to `CC(=O)c1nc(Nc2ccc(C)cc2)sc1C`, the growth is 93.1% (inactive).

As for `Cc1c(C(=O)OC(=NC2CCCCC2)NC2CCCCC2)sc2c1c(=O)nc1c(C#N)n[nH]n12`, the growth is 118% (inactive).

Turning to `O=C(CCc1nnc(CN(c2ccccc2)c2ccccc2)o1)c1nc2ccccc2[nH]1`, the growth was 76.3% (inactive).

Regarding `O=C(CC(SCc1ccccc1)c1ccccc1)c1ccccc1` (stereo not given), the growth is 88.8% (inactive).

Consider `COc1ccc(-c2nc3ccc4[nH]ncc4c3c3c2CCCC3)cc1B(O)O`, for which the growth was 57.6% (inactive).
